Test results published in the supplement of paper PMC6555819.

Experiments:
Assay in all cases: PBM binding z-score (relative to random genomic background probes); higher = stronger binding; sequences stand for … in GC…GCGATTGACAGCGTAGAATGAAGG
[1] = system: FXR:RXRa (NR concentration 270 nM, RXRa partner concentration 90 nM)
In short: (§1)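 The probes on custom Agilent 4×180K protein-binding microarrays were double-stranded, with 34-nt variable regions bearing direct-repeat seeds, single-nucleotide variants, half-site ablations and random human genomic background sequences. Incubation lasted 1 h with ligand-free nuclear receptor dimers in PBS pH 7.4, 2% milk, 0.02% Triton X-100, 1 mM DTT, 0.2 mg/mL BSA and 0.4 mg/ml salmon testes DNA. Antibodies against each partner (one per run) detected bound dimers, and fluorescence scans were regression-normalized. Binding z-scores take the random background probes as reference.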

[2] = system: LXRa:RXRa (NR concentration 270 nM, RXRa partner concentration 90 nM)
In short: as §1

[3] = system: LXRa homodimer (NR concentration 270 nM)
In short: as §1

[4] = system: LXRb:RXRa (NR concentration 270 nM, RXRa partner concentration 90 nM)
In short: as §1

[5] = system: LXRb homodimer (NR concentration 270 nM)
In short: as §1

[6] = system: PPARa:RXRa (NR concentration 270 nM, RXRa partner concentration 90 nM)
In short: as §1

[7] = system: PPARg:RXRa (NR concentration 180 nM, RXRa partner concentration 90 nM)
In short: as §1

[8] = system: PPARg:RXRa 270nM:90nM, anti-RXR (NR concentration 270 nM, RXRa partner concentration 90 nM)
In short: as §1

[9] = system: PPARg:RXRa 30nM:10nM, anti-RXR (NR concentration 30 nM, RXRa partner concentration 10 nM)
In short: as §1

[10] = system: PPARg:RXRa 90nM:30nM, anti-RXR (NR concentration 90 nM, RXRa partner concentration 30 nM)
In short: as §1

Sequence	PBM binding z-score [1]	PBM binding z-score [2]	PBM binding z-score [3]	PBM binding z-score [4]	PBM binding z-score [5]	PBM binding z-score [6]	PBM binding z-score [7]	PBM binding z-score [8]	PBM binding z-score [9]	PBM binding z-score [10]
GCAAATAGGTAATACAAGGTGAAAGTCCGATTGT	2.27	2.87	0.422	0.806	-0.48	1.49	1.02	1.19	0.599	0.979
TCTGCTAGGTCAACGATGTTCAGCTAATCTGCTA	3	2.22	-0.237	1.39	-0.31	3.1	2.54	3.01	2.01	2.42
TCTTATAGGTAAACAGGTGAAAGTCCGTAAGTTA	1.1	1.01	0.0286	0.875	0.307	2.34	2.7	3.52	4.06	3.86
GCAGACAGGTGAAACGCAGGTAACTCGGGGTGGC	-0.13	0.49	-0.695	0.134	-0.553	0.89	0.313	0.104	-0.699	-0.194
GCTAGTTGGTCAGTAAACGGTCACACACCGGTCG	-0.00893	0.121	0.352	-0.139	-0.393	0.395	0.552	-0.0958	-0.311	0.18
TCTTGTAGATCAAGCAGGATAAGAAAGCCTGAGT	-0.0578	-0.0477	-0.267	-0.411	-0.605	0.163	-0.0969	0.937	2.58	1.76
ACTATTAGTTGAGACGAGGGCAACCGGTAGGTTG	0.623	0.318	0.134	0.06	-0.0535	0.319	0.685	-0.0601	-0.0682	0.00323
CTCGAAAGGTCGTGCTCTGGTGAGTATACCAAAC	4.94	3.65	0.255	3.52	0.0875	4.94	2.33	3.59	0.836	2.12
ACTAGCAGGCCATGGGTCACTCAAGATTAGTCCG	0.425	0.807	-0.304	0.694	-0.564	2.85	4.82	5.14	4.15	5.31
TCGAGTAGGTTACCAATGGGGCATTAAGCTTTCT	-0.382	1.24	-0.459	0.663	-1.11	0.96	0.247	1.17	1.39	1.18
ATCTCTAGGTAAAGATAGTTCAGTTAATGCAAAT	0.733	4.33	1.07	1.39	0.619	0.689	0.743	0.482	0.448	0.659
AATATTAGTTGACTTAGGGCAACCGATACGACGC	0.123	0.163	0.741	0.405	0.26	0.162	1.09	0.355	0.448	0.286
ACTGGGAGGACAAAGGTCAGAGCTACGCCAGTGA	4.45	4.69	2.01	4	1.04	5.24	8.13	7.23	5.7	7.48
GATACAGGGTCAGCTAGAGGCCAGAGTCTGGAAA	4.63	2.79	-0.316	2.18	-0.91	4.47	3.57	3.41	0.796	2.27
ACTTGCAGGCCAAGTTTGGGTCACTCAAACAAAG	0.638	0.231	-0.189	1.11	-0.0882	1.87	0.148	0.667	-0.561	0.0704
AGACAAAGTTCACTAGGTAACGTAAGATTCAGCT	5.15	4.98	2.65	3.12	1.08	4.76	6	5.55	2.55	4.7
CCTAGTTGGTCAAGGGCACACACGCTATAGGTAC	0.355	0.541	0.134	0.385	-0.148	0.682	1.51	1.57	0.541	1.26
CCTCCAAGGTCAAGGTCAGTGAAAGAGACTCGAA	7.8	5.56	1.22	4.56	0.877	5.99	6.15	6.06	2.76	4.75
CTCGAAAGGTCGGGTGAGGTGAGTATACGGATAA	3	2.3	0.0705	2.18	0.195	3.49	1.32	1.78	0.448	1.04
CAGCCTAGGTCAGGGCCATTATAGGAGGAACGTT	1.65	1.08	-0.000598	0.902	-0.851	2.17	1.2	1.24	-0.158	0.533
TCTATTAGTTGATTAGGGCAACCGGAACAGCGGA	0.61	0.628	0.183	0.539	0.503	0.953	0.188	1.84	3.7	2.79
CCTAGCAGGCCAGGGTCACACAAGCATTTCGCTT	2.57	2.38	-0.252	2.77	-0.795	4	2.01	2.57	0.18	1.59
TCTCGGAGGACACGAAAGGTCAGAGGTCGACATC	3.84	4.45	3.58	4.14	0.107	4.5	3.27	4.29	3.24	3.74
